Test results: PubChem BioAssay AID2284085 (EPA ToxCast)
Calls of active or inactive are those of the source. How the source made its calls: active means hit-call score of the fitted dose curve at least 0.9, where 1 is the maximum; inactive means score below 0.9.

Biological target: human Fms (CSFR) (CSF1R) Receptor Tyrosine Kinase, CSF1R (gene 1436) (UniProt P07333)
Experiment: ERF_FR_ENZ_hCSF1R: Eurofins (ERF) Enzymatic Radiometric [Km ATP] KinaseProfiler LeadHunter Assay for human Fms (CSFR) (CSF1R) Receptor Tyrosine Kinase
Description: ERF_FR_ENZ_hCSF1R is a biochemical, single-readout assay that uses extracted gene-proteins in a cell-free assay. Measurements were taken 0.25 hour after chemical dosing in a 96-well plate. See Fms (CSFR) Human RTK Kinase Enzymatic LANCE Assay [Km ATP], Cerep.ERF_FR_ENZ_hCSF1R is an assay component calculated from the ERF_FR_ENZ_hCSF1R assay. It is designed to measure enzyme activity using a type of enzyme reporter as detected by fluorescence intensity with LANCE technology.Data from the assay component ERF_FR_ENZ_hCSF1R was analyzed at the assay endpoint, ERF_FR_ENZ_hCSF1R, in the positive analysis fitting direction relative to DMSO as the negative control and baseline of activity. Using a type of enzyme reporter, loss-of-signal activity can be used to understand changes in enzymatic activity as they relate to gene CSF1R. To generalize the intended target to other relatable targets, this assay endpoint is annotated to the kinase intended target family, where the subfamily is receptor tyrosine kinase.
Fms (h) is incubated with 8 mM MOPS pH 7.0, 0.2 mM EDTA, 250 uM […], 10 mM MgAcetate and [g- 33P]-ATP (specific activity and concentration as required). The reaction is initiated by the addition of the Mg/ATP mix. After incubation for 40 minutes at room temperature, the reaction is stopped by the addition of phosphoric acid to a concentration of 0.5%. […]

Chain of human Fms (CSFR) (CSF1R) Receptor Tyrosine Kinase, CSF1R (gene 1436) (P07333 whole entry, looked up): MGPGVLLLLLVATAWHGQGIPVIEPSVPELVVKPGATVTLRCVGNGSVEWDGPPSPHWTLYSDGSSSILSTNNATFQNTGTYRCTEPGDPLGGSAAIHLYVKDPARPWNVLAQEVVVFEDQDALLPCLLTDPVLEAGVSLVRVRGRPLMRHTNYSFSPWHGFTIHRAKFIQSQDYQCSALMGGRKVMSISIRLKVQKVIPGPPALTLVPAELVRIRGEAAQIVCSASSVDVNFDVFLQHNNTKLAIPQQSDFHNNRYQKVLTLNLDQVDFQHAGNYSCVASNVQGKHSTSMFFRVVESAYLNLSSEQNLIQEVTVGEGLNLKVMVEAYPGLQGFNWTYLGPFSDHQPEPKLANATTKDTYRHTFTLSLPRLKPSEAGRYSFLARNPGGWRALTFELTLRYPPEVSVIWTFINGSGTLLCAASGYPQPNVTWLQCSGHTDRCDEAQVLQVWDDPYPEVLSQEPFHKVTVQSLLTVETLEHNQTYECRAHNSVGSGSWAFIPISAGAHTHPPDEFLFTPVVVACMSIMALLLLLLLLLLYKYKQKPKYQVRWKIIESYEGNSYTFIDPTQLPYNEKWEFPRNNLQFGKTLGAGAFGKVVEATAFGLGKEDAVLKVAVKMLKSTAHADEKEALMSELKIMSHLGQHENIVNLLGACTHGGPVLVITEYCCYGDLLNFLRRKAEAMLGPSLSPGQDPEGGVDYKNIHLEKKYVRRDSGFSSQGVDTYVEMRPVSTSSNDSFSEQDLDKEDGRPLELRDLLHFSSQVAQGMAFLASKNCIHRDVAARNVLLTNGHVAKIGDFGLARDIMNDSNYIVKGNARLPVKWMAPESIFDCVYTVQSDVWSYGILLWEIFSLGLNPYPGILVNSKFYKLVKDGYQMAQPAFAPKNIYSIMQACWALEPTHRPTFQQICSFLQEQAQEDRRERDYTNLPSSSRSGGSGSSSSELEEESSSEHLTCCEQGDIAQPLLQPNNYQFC

SMILES	outcome
O=C(/C=C/c1ccc(O)cc1)CC(=O)/C=C/c1ccc(O)cc1	inactive
